Data as given in PubChem BioAssay (EPA / NIEHS).
Records with an inconclusive call do not appear. Active and inactive are the calls of the source. Rule for the calls, unless noted: active = hit-call score of the fitted dose curve at least 0.9, where 1 is the maximum; inconclusive = response in the unintended direction; inactive = score below 0.9.

Molecular target: Cellular tumor antigen p53 (Homo sapiens) (UniProt P04637)
Test: TOX21_p53_BLA_p4_ratio: Tox21 HCT-116 p53 Agonism Beta-lactamase Assay, Ratio, Phase 4 (AID 2283601)
How it was run: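 Signal is the blue/green (460nm/530nm) ratio of cleaved versus uncleaved CCF4-AM substrate, read after 2 h substrate loading. Cells were HCT116 carrying the p53-responsive beta-lactamase reporter, dosed 16 h at 37C, 5% CO2; CellTiter-Glo measured in parallel.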

Sequence of Cellular tumor antigen p53 (Homo sapiens) (P04637 whole entry, looked up): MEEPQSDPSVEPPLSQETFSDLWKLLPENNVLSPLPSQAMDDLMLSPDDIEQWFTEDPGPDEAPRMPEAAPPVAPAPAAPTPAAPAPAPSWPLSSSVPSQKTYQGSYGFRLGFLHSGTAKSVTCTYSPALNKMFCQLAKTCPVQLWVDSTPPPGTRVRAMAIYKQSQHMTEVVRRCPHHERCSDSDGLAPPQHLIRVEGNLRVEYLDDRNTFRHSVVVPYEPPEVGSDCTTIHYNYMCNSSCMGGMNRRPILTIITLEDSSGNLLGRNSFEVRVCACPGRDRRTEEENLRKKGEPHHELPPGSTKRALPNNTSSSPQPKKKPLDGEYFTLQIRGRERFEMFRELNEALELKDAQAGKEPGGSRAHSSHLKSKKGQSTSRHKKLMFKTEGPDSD

Structure (SMILES)	outcome
C[Si](C)(C)C	inactive
Nc1nc(-c2ccccc2)c(Br)c(=O)[nH]1	inactive
O=C(O)c1cccc(C(=O)O)c1C(=O)O	inactive
CCCCCCCCCCCCOC(=O)c1ccc(O)cc1	inactive
C[N+](C)(C)CCOC(N)=O	inactive
Cc1cc(O)cc2c1O[C@](C)(CCC[C@H](C)CCC[C@H](C)CCCC(C)C)CC2	inactive
N[C@H]1C(O)O[C@H](CO)[C@@H](O)[C@@H]1O (stereo partly drawn)	inactive
CO/N=C(\C(=O)N[C@@H]1C(=O)N2C(C(=O)OCOC(=O)C(C)(C)C)=C(/C=C\c3scnc3C)CS[C@H]12)c1csc(N)n1	inactive
C=C(C)C1CCC(C)(O)CC1 (stereo not drawn)	inactive
CCCCCCCCCCCCCCCCCCOP(=O)([O-])OC1CC[N+](C)(C)CC1	inactive

Test system: not listed separately
Test: CCTE_Harrill_HTTr_Viability_MCF7: CCTE's 6-hour Cell Viability Assessment for the High-Throughput Transcriptomics (HTTr) Platform, in MCF-7 cells cultured in DMEM + 10% fetal bovine serum, Harrill Lab (AID 2284010; active = hit-call score of the fitted dose curve at least 0.9, where 1 is the maximum; inactive = score below 0.9)
How it was run: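 Propidium iodide exclusion, imaged by high-content analysis, gauged viability after a six-hour exposure across eight concentrations. Cells were MCF-7 grown in DMEM with 10% fetal bovine serum; fits run in both directions against DMSO.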

Structure (SMILES)	outcome
O=C(OOC(=O)c1ccccc1)c1ccccc1	inactive
COc1cc(OC)c(C(=O)CCCN2CCCC2)c(OC)c1	inactive
COc1ccccc1OCC(O)COC(N)=O (stereo not drawn)	inactive
C=C(C)C1CCC(C)(O)CC1 (stereo not drawn)	inactive

Test system: not listed separately
Test: CCTE_Harrill_HTTr_Apoptosis_MCF7: CCTE's 6-hour Apoptosis Assessment for the High-Throughput Transcriptomics (HTTr) Platform, in MCF-7 cells cultured in DMEM + 10% fetal bovine serum, Harrill Lab (AID 2284011; active = hit-call score of the fitted dose curve at least 0.9, where 1 is the maximum; inactive = score below 0.9)
How it was run: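 High-content imaging of CellEvent Caspase 3/7 Green signal follows a six-hour exposure, with eight concentrations per chemical. MCF-7 cells grown in DMEM plus 10% fetal bovine serum; activity fitted in both directions against DMSO.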

Structure (SMILES)	outcome
O=C(OOC(=O)c1ccccc1)c1ccccc1	inactive
COc1cc(OC)c(C(=O)CCCN2CCCC2)c(OC)c1	inactive
COc1ccccc1OCC(O)COC(N)=O (stereo not drawn)	inactive
C=C(C)C1CCC(C)(O)CC1 (stereo not drawn)	inactive
